PubChem BioAssay AID652065 (The Scripps Research Institute Molecular Screening Center, 2013)
Where “and” joins values, the source holds several entries; their conditions need not be identical. Equal values may be shown once. In all, about 4,300 compounds went through this assay and about 3,000 (70%) were called active.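 Rule for the calls: active = inhibition above a per-plate cutoff, the mean inhibition of sample wells plus 3 SD (cut at about 35% in these data); inactive = the rest.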 The set was probably picked from earlier hits. These entries were drawn from the full list. Some compounds were tested as several samples or in several runs, with calls that do not always agree.

Experiment: small molecules binding CAG repeat RNA – biochemical, fluorescence, confirmation (AID 652065);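 note: loss of TO-PRO-1 fluorescence as compound displaces dye from 1x1 AA loop RNA; 0% = DMSO only wells and 100% = 100 µM mitoxantrone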
Conditions: r(CAG) RNA repeat, TO-PRO-1 dye displacement fluorescence; at 3 µM; stronger effect = higher value

| Compound | inhibition |
| --- | --- |
| CN(C)S(=O)(=O)c1cccc(-c2nn(-c3ccccc3)cc2/C=C2\SC(=S)N(CC(=O)O)C2=O)c1 | 88.1% (active) |
| Cc1cccc(OCC(=O)Nc2ccc(C(=O)O)cc2NC(=O)COc2cccc(C)c2)c1 | 44.8% (active) |
| Cc1ccc(Nc2nc(-c3ccc(O)cc3O)cs2)nc1 | 23.4% (inactive) |
| O=S(=O)(Nc1ccc(O)c2ccccc12)c1ccc(OC(F)(F)F)cc1 | 52.9% (active) |
| O=C(O)c1ccc(N/N=C/c2cn(-c3ccccc3)nc2-c2cccs2)cc1 | 61.1% (active) |
| O=C(c1cccnc1)N(c1cc2sc(=O)oc2c2ccccc12)S(=O)(=O)c1ccccc1 | 57.6% (active) |
| Cc1ccc(S(=O)(=O)N2[C@@H](c3ccccc3F)C(C(=O)O)=CC[C@H]2c2ccc(Cl)cc2)cc1 | 64.8% (active) |
| O=C(COc1ccc([N+](=O)[O-])cc1)Nc1cccc(C(=O)Nc2ccccc2C(=O)O)c1 | 62.4% (active) |
| CC(C)c1nc(SCC(=O)Nc2cccc(C(=O)O)c2)c2c3c(sc2n1)CCCC3 | 61.1% (active) |
| O=C(NNc1c2ccccc2nc2ccccc12)c1cc2ccccc2cc1O | 45.6% (active) |
| CC1(C(=O)NS(=O)(=O)c2ccc(C#N)cc2)CCN1C(=O)c1ccc(C2CCCCC2)cc1 (stereo not drawn) | 51.7% (active) |
| CC(Oc1ccc2ccccc2c1)C(=O)NNC(=S)NC(=O)c1ccco1 (stereo not drawn) | 42.4% (active) |
| Cc1ccc(NC(=O)CSc2sc3c(O)cc(=O)[nH]c3c2C#N)cc1C | 27.9% (inactive) |
| O=C1CC(c2ccccc2)=NN1c1ccc([N+](=O)[O-])cc1 | 23.7% (inactive) |
| COc1ccc(-c2cc(=O)oc3cc(OCC(=O)N[C@@H](Cc4c[nH]c5ccccc45)C(=O)O)ccc23)cc1 | 65.3% (active) |
| COc1ccc(Cc2nnc(SCC(=O)Nc3ccc(C)c(Cl)c3)[nH]c2=O)cc1 | 62.5% (active) |
| O=C(Nc1ccc(S(=O)(=O)Nc2nccs2)cc1)c1cc(-c2ccncc2)nc2ccccc12 | 65.2% (active) |
| CC(=O)Nc1ccc(S(=O)(=O)N(CCc2ccccc2)CC(=O)N/N=C/c2ccc(C(=O)O)cc2)cc1 | 28.1% (inactive) |
| CCN1C(=O)/C(=C2/Sc3ccccc3N2CCCS(=O)(=O)O)SC1=S | 29.9% (inactive) and 46.4% (active) |
| Nc1[nH]c(=S)nc2nc(-c3ccccc3)c(-c3ccccc3)nc12 | 15.6% (inactive) |
| O=C(N/N=C/c1cccnc1)c1cc2ccccc2cc1O | 9.03% (inactive) |
| Fc1cccc(Cc2c(-c3cccc(Cl)c3)nc3ccc(Br)cn23)c1 | 40.3% (active) |
| Cc1cc(NS(=O)(=O)c2ccc(NC(=O)CSc3nnc(-c4ccc(C(C)(C)C)cc4)n3Cc3ccco3)cc2)nc(C)n1 | 23.6% (inactive) |
| COCCNC(=O)Nc1ccc2nc(-c3ccco3)c(-c3ccco3)nc2c1 | 61.6% (active) |

| Compound | inhibition |
| --- | --- |
| COc1ccc(-c2cc(C(=O)NC(Cc3c[nH]c4ccccc34)C(=O)O)c(C)o2)cc1OC (stereo not drawn) | 61.4% (active) |
| Cc1ccc(Sc2cc(C(=O)c3ccccc3C(=O)O)ccc2[N+](=O)[O-])cc1 | 68.5% (active) |
| Cc1cc(C)c2nc(-c3cccnc3)cc(C(=O)Nc3ccc(S(=O)(=O)Nc4onc(C)c4C)cc3)c2c1 | 83.2% (active) |
| CN(C(=O)COC(=O)c1cc(-c2ccco2)nc2ccccc12)C1CCS(=O)(=O)C1 (stereo not drawn) | 27.6% (inactive) |
| Cc1ccc(C(=O)O)cc1-c1ccc(/C=C2\SC(=O)N(CC(=O)Nc3ccc4c(c3)OCO4)C2=O)o1 | 85.1% (active) |
| C=CCn1c(=S)[nH]c2scc(-c3ccco3)c2c1=O | 27.3% (inactive) |
| COc1ccc(COC(=O)NC(C(=O)O)c2ccccc2)cc1 (stereo not drawn) | 2.31% (inactive) |
| Cc1ccc(/C=C/C(=O)Nc2ccc([N+](=O)[O-])c(NC(=O)/C=C/c3ccc(C)o3)c2)o1 | 47.7% (active) |
| CCOC(=O)c1c(NC(=O)C2CC=CCC2C(=O)O)sc(C)c1CC (stereo not drawn) | 37.1% (active) |
| Cc1cc(/C=C2/C(=N)N3C(=NC2=O)SN=C3S(C)(=O)=O)c(C)n1-c1ccccc1 | 81.7% (active) |
| NS(=O)(=O)c1ccc(NC2=CC(c3ccc(F)cc3)N(c3ccc(S(N)(=O)=O)cc3)C2=O)cc1 (stereo not drawn) | 12.6% (inactive) |
| Cc1ccc(C(C)C)c(OCCSc2nc3ccccc3n2CC(=O)O)c1 | 50.3% (active) |
| O=c1cc(CN2CCN(S(=O)(=O)/C=C/c3ccccc3)CC2)c2ccc(O)cc2o1 | 22.5% (inactive) |
| COC(=O)c1sccc1NC(=O)CSc1ccccc1NS(=O)(=O)c1cc(Cl)ccc1Cl | 73% (active) |
| COc1ccccc1C1C(C#N)=C(N)Oc2c1c(-c1ccccc1)nn2-c1ccccc1 (stereo not drawn) | 30% (inactive) |
| O=C(Cc1ccccc1)Nc1ccc(C(=O)Nc2ccccc2C(=O)O)cc1 | 50.5% (active) |
| CC(Oc1ccc2c(-c3ccccc3)cc(=O)oc2c1)C(=O)NC(Cc1c[nH]c2ccccc12)C(=O)O (stereo not drawn) | 62.4% (active) |
| COc1cccc2sc(NNC(=O)c3nc4ccccc4s3)nc12 | 85% (active) |
| NC(c1ccccc1)c1csc(NC(=O)Nc2cccc(C(F)(F)F)c2)n1 (stereo not drawn) | 59.1% (active) |
| Cc1cc(C)cc(OCC(=O)Nc2cc(NC(=O)COc3cc(C)cc(C)c3)cc(C(=O)O)c2)c1 | 78.6% (active) |
| O=[N+]([O-])c1cc(Br)c(O)c(/C=N/Nc2nc3ccccc3s2)c1 | 94.7% (active) |
| COc1ccc(NS(=O)(=O)c2cc(NC(=O)CC(=O)c3ccc([N+](=O)[O-])cc3)ccc2C)cc1 | 44.4% (active) |
| CCCOc1ccc(Cn2c(O)cc(=O)[nH]c2=O)cc1 | 18.4% (inactive) |
| CCOC(=O)C1Nc2ccc(C(F)(F)F)cc2C2C=CCC12 (stereo not drawn) | 18.9% (inactive) |
